Compound activity (PubChem)
TGFb inhibitor: qHTS for Inhibitors of TGF-b. HepG2 CAGA-GFP TGF-b/SMAD3 reporter, GFP fluorescence, 18 h; TGF-beta stimulated, 500 pg/mL final. Potency, µM (titrated, usually from 46.1 µM), without a hit: at the highest dose activity, negative = inhibition, hits mostly inhibitors. actives 1.2% (n = 410,000); note: potency is the fitted concentration of half-maximal effect; % is set by controls: 0 for no effect and ±100 for the full control effect; nearly all actives have a fitted effect of over 65% in size
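Using HEPG2 CAGA-GFP reporter cells at 1000 cells/well, we pinned test compounds, stimulated with recombinant TGF-beta (500 pg/mL final) and measured total well GFP after 18 h.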
IL1B secr inh: qHTS for Inhibitors of Inflammasome Signaling: IL-1-beta AlphaLISA Primary Screen; THP-1 LPS/ATP IL-1B secretion, AlphaLISA, 16 h; active compounds read low; activity change, % at 57.5 µM; actives 4.7% (n = 360,000); AID 743279, 2014; in the data active = activity change below about -50%; inconclusive = mostly about -30% to -49%; note: % is set by controls: 0 for no effect and ±100 for the full control effect
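THP-1 cells pretreated 1 hr with compounds (up to 57.5 uM final), then stimulated with LPS (250 ng/mL final) plus ATP (1.25 mM final); secreted IL-1B measured by AlphaLISA after 16 hr, decreased signal indicating inhibition.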
HepG2 viability: qHTS for Inhibitors of TGF-b: Cytotox Counterscreen; AID 588856, 2011; HepG2 CAGA-GFP viability, ATP luminescence, 18 h; Potency, µM (titrated, usually from 46.1 µM), for inactives: at the top dose activity change, negative = cytotoxicity, hits mostly cytotoxic; actives 0.76% (n = 410,000); note: potency is the fitted concentration of half-maximal effect
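CellTiter-Glo luminescence gave cytotoxicity after 18 hours at 37 degrees C. The cells were HepG2 CAGA-GFP in 1% FBS DMEM, stimulated with 500 pg/mL TGF-beta after compound addition. %Activity was normalised to no-cell wells (complete cell-killing) and DMSO (no toxicity), and curves were fitted and classified.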
Giardia kill: Small Molecules that selectively kill Giardia lamblia: qHTS. Giardia lamblia trophozoite viability. activity change, % at 7.66 µM, hits read low. actives 0.15% (n = 340,000). AID 540267, 2011; in the data active = activity change below about -80%; inconclusive = between about -30% and that limit;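 note: parasites exposed to compound for two days anaerobically before the ATP read; % is set by controls: 0 for no effect and ±100 for the full control effect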
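Killing of trophozoites was scored by loss of ATP luminescence after a 48 hrs anaerobic exposure to compounds at 37 deg C, using 100 cells per well.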
HT1080-NT tox: qHTS for induction of synthetic lethality in tumor cells producing 2HG: qHTS for the HT-1080-NT fibrosarcoma cell line; actives 1.6% (n = 360,000); AID 686970, 2013; HT-1080-NT fibrosarcoma viability, CellTiter-Glo ATP luminescence, 48 h; Potency, µM (highest dose often 46.1 µM), for the others: top-dose activity, negative = less viability, hits mostly cytotoxic;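 note: NT is the 2HG producing partner of a matched IDH1 knockdown line; potency is the fitted concentration of half-maximal effect; 0% = DMSO-treated cells and -100% = media-only wells without cells; nearly all actives have a fitted effect of over 55% in size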
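Read-out is CellTiter-Glo luminescence after 10 minutes at room temperature, following 48 hours' compound treatment of HT-1080-NT cells (750 cells/well, RPMI, 5% FBS, 37 degrees C).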
HT1080 IDH1KD tx: qHTS for induction of synthetic lethality in tumor cells producing 2HG: qHTS for the HT-1080-IDH1KD cell line; HT-1080 IDH1 knockdown viability, ATP luminescence, 48 h; Potency, µM (doses to about 46.1 µM), for inactives: at the highest dose activity, negative = toxicity, hits mostly cytotoxic; actives 2% (n = 360,000); AID 686971, 2013;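 note: potency is the fitted concentration of half-maximal effect; 0% = DMSO wells and -100% = cell-free medium wells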
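% activity derives from luminescence (CellTiter-Glo), normalised to DMSO and no-cell wells. HT-1080-IDH1KD cells, 750/well, had 48 h compound exposure at 37 °C.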
* = called active by the depositor; ? = inconclusive; · = not tested or not shown; ! = repeats disagree; [ ] = dose if it differs, or a comment. Most compounds without a hit are left out; they make up all but 6.5% or so of the library. Unless noted, calls come from the whole dose curve; as a rule, active = well fitted curve in the direction sought with a large enough effect; inconclusive = small, poorly fitted or top-dose-only effect, or another doubt; inactive = no such curve, though single readings can be large; an effect the other way counts as inactive or inconclusive.

SMILES	TGFb inhibitor	IL1B secr inh	HepG2 viability	Giardia kill	HT1080-NT tox	HT1080 IDH1KD tx
Cc1cc(NC(=O)CN2C(=O)NC(C)(CC(C)C)C2=O)no1 (stereo not drawn)	1%	25	-14%	12	9%	5%
COc1cc(OC)cc(-c2oc3cccnc3c2C#CCCO)c1	-15%	-64*	-15%	-7	-2%	-2%
Cn1c(=O)c(=O)n(C)c2cc(N3CCCC3)c(NC(=O)c3ccc(C(C)(C)C)cc3)cc21	-14%	·	-15%	·	·	·
CN(CC(=O)Nc1ccc(Cl)c(Cl)c1)Cc1nnc(-c2ccc(F)cc2)o1	?	-58*	11%	1	-15%	-18%
CCN(CC)c1ccc(/C=N/NC(=O)c2ccoc2C)cc1	6%	-19	-36%	21	?	?
CCOC(=O)CCCc1ccc(/C(C)=N/NC(=S)NC)cc1	-9%	0	-9%	-19	6%	7%
CC1CC(C)CN(S(=O)(=O)c2ccc(C(=O)N3CCN(c4ccccc4)CC3)cc2)C1 (stereo not drawn)	-23%	-66*	-4%	5	-11%	?
C=CCN(CC=C)CCOc1cccc2ccccc12	-2%	-57*	-21%	-10	-6%	-13%
O=C(CCOc1ccccc1)N1CCN(c2ccc(O)cc2)CC1	3%	30	6%	-27	1.5µM*	4.6µM*
CCN(c1ccccc1)c1ccc2cc(S(=O)(=O)N3CCCC3)ccc2n1	-23%	·	-17%	·	·	·
COCCOC(=O)c1c(C)oc2ccc(NS(=O)(=O)c3ccc(F)cc3)cc12	?	0	-21%	28	16%	-1%
COc1ccc(NC(=O)CN2C(=O)NC(C)(c3ccc(C)cc3)C2=O)c([N+](=O)[O-])c1 (stereo not drawn)	6%	-6	-2%	0	-4%	-4%
CCNC(=S)N(Cc1ccccc1)Cc1nc2ccccc2c(=O)[nH]1	?	9	21%	0	0%	-3%
CN(C)c1ccc(C=NCCC2(c3ccccc3)CCOC(C)(C)C2)cc1 (stereo not drawn)	-5%	-3	-1%	2	-8%	0%
CC1(C)CC(=O)C2=C(C1)NC1=C(C(=O)c3ccccc31)C2c1ccc(Cl)cc1 (stereo not drawn)	?	-54*	-45%	-1	-14%	18µM*
Cc1ccc2c(c1)CCCN2C(=O)CCc1nc2ccccc2c(=O)[nH]1	-1%	11	3%	21	8.2µM*	?
Cc1ccc(CNCc2cc3c(C(C)(C)C)nn(-c4ccccc4)c3[nH]c2=O)cc1	-28%	-85*	-37%	15	?	?
O=C(C1=NNCC1c1ccccc1)C1OC1c1ccccc1 (stereo not drawn)	-21%	-89*	-28%	-27	-2%	-18%
COc1ccc(N(C)S(=O)(=O)c2cccc(C(=O)NC3CCC(C)CC3)c2)cc1 (stereo not drawn)	-28%	?	-14%	31	-11%	-21%
CCOC(=O)c1[nH]c2cc(OC)c(OC)cc2c1NC(=O)C(C)N1CCN(Cc2ccccc2)CC1 (stereo not drawn)	-3%	-18	-32%	-4	-17%	-6%
CCSc1nnc(NC(=O)c2ccc(Br)s2)s1	20%	-22	-5%	-12	-2%	6%
O=C(Nc1cccnc1Cl)c1cc([N+](=O)[O-])ccc1Cl	-31%	-63*	1%	9	?	?
NS(=O)(=O)c1ccc(CCNC(=O)Cn2c(=O)c3cccn3c3cccnc32)cc1	-1%	23	-2%	-4	18%	-1%
Cc1cc(-c2ccc(S(=O)(=O)Nc3ccc(Br)c(C)c3)s2)on1	13µM*	·	-51%	·	·	·
CC1CCN(Cc2c(C(=O)N/N=C/c3cc(Cl)ccc3O)nnn2-c2nonc2N)CC1	?	103	-9%	-15	?	4.1µM*
SMILES	TGFb inhibitor	IL1B secr inh	HepG2 viability	Giardia kill	HT1080-NT tox	HT1080 IDH1KD tx
O=c1cc(CN2CCN(CCO)CC2)c2cc3c(cc2o1)CCC3	1%	0	-16%	-15	1%	14%
O=c1[nH]c2cc3ccccc3cc2nc1-c1nnnn1C1CCCC1	·	0	·	·	?	16µM*
COc1ccccc1NC(=O)CSc1nnc(-c2ccccc2C)o1	20%	·	-40%	·	·	·
COc1ccc(/C=C/C(=O)Nc2ccc(Cl)c(Cl)c2)cc1	-26%	·	-51%	·	·	·
Cc1[nH]nc(-c2ccc(O)cc2O)c1-c1nc2ccccc2s1	-8%	-82*	2%	2	?	?
Cc1ccc2c(c1)NC(=O)[C@@]1(C)[C@@H](c3ccccc3)[C@H]3COc4ccccc4[C@@H]3N1C2=O	2%	?	-18%	-15	-24%	-4%
CN1CCN(CCCNC(=O)c2ccc(/C=C3\Sc4ccccc4N(Cc4ccccc4F)C3=O)cc2)CC1	?	-13	-34%	-10	23µM*	?
C=C1CC2(OC1=O)c1ccccc1CCc1ccccc12	8.9µM*	-102*	14µM*	-10	?	5.8µM*
CN(Cc1ccccc1)C(=O)CSc1nnc(-c2cccc(Cl)c2)o1	-26%	·	-11%	·	·	·
O=C(c1ccco1)N1CCC(c2nc3c(nnn3Cc3ccccc3Cl)c(=O)[nH]2)CC1	0%	10	4%	6	-14%	-23%
Cc1ccc(-n2[nH]c(C)c(C=Nc3ccc4[nH]c(=O)[nH]c4c3)c2=O)cc1	?	-28	13µM*	6	?	?
CCC(c1nc2ccccc2[nH]1)n1c(-c2ccc3ccccc3c2)nc2ccccc21 (stereo not drawn)	·	?	·	·	-29%	-24%
Clc1ccc2ncc(-c3nnnn3-c3ccccc3)c(-c3ccccc3)c2c1	?	5	-15%	-19	21µM*	?
Cc1ccc(NS(=O)(=O)Cc2ccccc2)cc1Cl	-25%	-86*	-1%	9	-12%	-4%
Fc1ccc2nc(C3CCCCN3Cc3nc(CC4CC4)no3)[nH]c2c1 (stereo not drawn)	-19%	-65*	-18%	13	-15%	-2%
